Measurements: article PMC5540273 (PLoS ONE, 2017)

Test system: RET
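Further: kd values determined as follow-up on hits from a single-replicate KINOMEscan panel screen.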

| Structure (SMILES) | Kd |
| --- | --- |
| COc1cc2c(Nc3cccc(NC(=O)c4ccccc4)c3)ncnc2cc1OCCCN1CCOCC1 [GSK223810] | 110 nM |
| O=c1cc(N2CCOCC2)nc2n(Cc3cccc(Cl)c3)ccn12 [GSK2296823] | > 10000 nM |
| Nc1n[nH]c2nnc(-c3ccccc3)cc12 [SB-517389] | > 10000 nM |
| Cl.O=S(=O)(c1cccc(F)c1)c1ccc(Nc2ncnc3cc(Br)sc23)cc1Cl [GSK306886] | > 10000 nM |

Test system: RIPK2

| Structure (SMILES) | Kd |
| --- | --- |
| CCc1nc(-c2cccc(N(C)S(=O)(=O)c3ccccc3)c2)c(-c2ccnc(Nc3ccc(N4CCN(C(C)=O)CC4)nc3)n2)s1 [GSK1645895] | 130 nM |
| COc1cc2ncnc(Nc3ccc(OCc4ccccc4Br)c(Cl)c3)c2cc1OC.Cl [GI261590] | 410 nM |
| Oc1ccc2ncnc(Nc3ccc(OCc4ccccc4)cc3)c2c1 [GI262866] | 8.1 nM |
| O=C(Nc1ccccc1)Nc1ccc(Oc2ccc3nccn3n2)cc1 | > 10000 nM |
